Results as given in PubChem BioAssay AID1159580 (chemical genetic matrix, 2015).
“And” between values parts separate entries of the source, which are not always exact repeats. Identical values can stand only once. Out of some 5,500 compounds screened, about 2,000 (36%) were called active. Inconclusive results (about 18%) are left out. No stated cut-off is given here; in the data, active means normalized growth mostly below about 0.91 (no sharp cut-off); inconclusive means no clear call, values can overlap the other calls; inactive means mostly above about 0.92. The list shows a part of the results.

Assay: chemical genetic growth profiling, strain panel (AID 1159580);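 further: tested at 20 µM; growth read once vehicle control cultures reached saturation at 30 °C; 1 = growth at the plate median or of vehicle wells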
Settings: growth OD
[1] = S. cerevisiae deletion strains, locus YBR021W, strain FUR4, stronger effect = lower value
[2] = S. cerevisiae deletion strains, locus YBR229C, strain ROT2, stronger effect = lower value
[3] = S. cerevisiae deletion strains, locus YCL029C, strain bik1, stronger effect = lower value
[4] = S. cerevisiae deletion strains, locus YDL035C, strain GPR1, stronger effect = lower value
[5] = S. cerevisiae deletion strains, locus YDL074C, strain BRE1, stronger effect = lower value
[6] = S. cerevisiae deletion strains, locus YDL101C, strain DUN1, stronger effect = lower value
[7] = S. cerevisiae deletion strains, locus YDL134C, strain PPH21, stronger effect = lower value
[8] = S. cerevisiae deletion strains, locus YDL185W, strain tfp1, stronger effect = lower value
[9] = S. cerevisiae deletion strains, locus YDL192W, strain arf1, stronger effect = lower value
[10] = S. cerevisiae deletion strains, locus YDR101C, strain arx1, stronger effect = lower value
[11] = S. cerevisiae deletion strains, locus YDR162C, strain NBP2, stronger effect = lower value
[12] = S. cerevisiae deletion strains, locus YDR318W, strain mcm21, stronger effect = lower value
[13] = S. cerevisiae deletion strains, locus YDR388W, stronger effect = lower value
[14] = S. cerevisiae deletion strains, locus YDR502C, strain sam2, stronger effect = lower value
[15] = S. cerevisiae deletion strains, locus YER110C, stronger effect = lower value
[16] = S. cerevisiae deletion strains, locus YER155C, strain BEM2, stronger effect = lower value
[17] = S. cerevisiae deletion strains, locus YER167W, strain BCK2, stronger effect = lower value
[18] = S. cerevisiae deletion strains, locus YGL078C, strain dbp3, stronger effect = lower value
[19] = S. cerevisiae deletion strains, locus YGL086W, strain mad1, stronger effect = lower value
[20] = S. cerevisiae deletion strains, locus YGL248W, strain PDE1, stronger effect = lower value
[21] = S. cerevisiae deletion strains, locus YGR135W, strain pre9, stronger effect = lower value
[22] = S. cerevisiae deletion strains, locus YGR252W, strain gcn5, stronger effect = lower value
[23] = S. cerevisiae deletion strains, locus YHR030C, strain SLT2, stronger effect = lower value
[24] = S. cerevisiae deletion strains, locus YHR079C, strain IRE1 (second series), stronger effect = lower value
[25] = S. cerevisiae deletion strains, locus YHR094C, strain hxt1, stronger effect = lower value
[26] = S. cerevisiae deletion strains, locus YHR129C, strain ARP1, stronger effect = lower value
[27] = S. cerevisiae deletion strains, locus YHR200W, strain rpn10, stronger effect = lower value
[28] = S. cerevisiae deletion strains, locus YIL066C, strain RNR3, stronger effect = lower value
[29] = S. cerevisiae deletion strains, locus YIL073C, strain SPO22, stronger effect = lower value
[30] = S. cerevisiae deletion strains, locus YIL125W, strain kgd1, stronger effect = lower value
[31] = S. cerevisiae deletion strains, locus YIR030C, strain dcg1, stronger effect = lower value
[32] = S. cerevisiae deletion strains, locus YJL095W, strain BCK1, stronger effect = lower value
[33] = S. cerevisiae deletion strains, locus YJL134W, strain LCB3, stronger effect = lower value
[34] = S. cerevisiae deletion strains, locus YJL168C, strain set2, stronger effect = lower value
[35] = S. cerevisiae deletion strains, locus YJL187C, strain SWE1 (second series), stronger effect = lower value
[36] = S. cerevisiae deletion strains, locus YJR043C, strain POL32, stronger effect = lower value
[37] = S. cerevisiae deletion strains, locus YJR075W, strain HOC1, stronger effect = lower value
[38] = S. cerevisiae deletion strains, locus YKL009W, strain mrt4, stronger effect = lower value
[39] = S. cerevisiae deletion strains, locus YKL068W, stronger effect = lower value
[40] = S. cerevisiae deletion strains, locus YKL085W, strain MDH1 (second series), stronger effect = lower value
[41] = S. cerevisiae deletion strains, locus YKL085W, strain MDH1, stronger effect = lower value
[42] = S. cerevisiae deletion strains, locus YKL190W, strain CNB1, stronger effect = lower value
[43] = S. cerevisiae deletion strains, locus YKR001C, strain vps1, stronger effect = lower value
[44] = S. cerevisiae deletion strains, locus YLR039C, strain RIC1, stronger effect = lower value
[45] = S. cerevisiae deletion strains, locus YLR058C, strain SHM2, stronger effect = lower value
[46] = S. cerevisiae deletion strains, locus YLR102C, strain apc9, stronger effect = lower value
[47] = S. cerevisiae deletion strains, locus YLR268W, strain sec22, stronger effect = lower value
[48] = S. cerevisiae deletion strains, locus YLR330W, strain CHS5, stronger effect = lower value
[49] = S. cerevisiae deletion strains, locus YLR371W, strain rom2, stronger effect = lower value
[50] = S. cerevisiae deletion strains, locus YLR418C, strain cdc73, stronger effect = lower value
[51] = S. cerevisiae deletion strains, locus YML016C, strain PPZ1, stronger effect = lower value
[52] = S. cerevisiae deletion strains, locus YML032C, strain rad52, stronger effect = lower value
[53] = S. cerevisiae deletion strains, locus YML124C, strain tub3, stronger effect = lower value
[54] = S. cerevisiae deletion strains, locus YMR078C, strain ctf18, stronger effect = lower value
[55] = S. cerevisiae deletion strains, locus YMR223W, strain ubp8, stronger effect = lower value
[56] = S. cerevisiae deletion strains, locus YMR307W, strain GAS1, stronger effect = lower value
[57] = S. cerevisiae deletion strains, locus YNL067W, strain RPL9B, stronger effect = lower value
[58] = S. cerevisiae deletion strains, locus YNL153C, strain GIM3, stronger effect = lower value
[59] = S. cerevisiae deletion strains, locus YNL233W, strain BNI4, stronger effect = lower value
[60] = S. cerevisiae deletion strains, locus YNL250W, strain rad50, stronger effect = lower value
[61] = S. cerevisiae deletion strains, locus YNL271C, strain bni1, stronger effect = lower value
[62] = S. cerevisiae deletion strains, locus YNL298W, strain CLA4, stronger effect = lower value
[63] = S. cerevisiae deletion strains, locus YNL307C, strain MCK1, stronger effect = lower value
[64] = S. cerevisiae deletion strains, locus YNR052C, strain pop2, stronger effect = lower value
[65] = S. cerevisiae deletion strains, locus YOL006C, strain TOP1, stronger effect = lower value
[66] = S. cerevisiae deletion strains, locus YOL012C, strain htz1
[67] = S. cerevisiae deletion strains, locus YOL147C, strain pex11, stronger effect = lower value
[68] = S. cerevisiae deletion strains, locus YOR061W, strain CKA2, stronger effect = lower value
[69] = S. cerevisiae deletion strains, locus YOR069W, strain VPS5, stronger effect = lower value
[70] = S. cerevisiae deletion strains, locus YOR136W, strain idh2, stronger effect = lower value
[71] = S. cerevisiae deletion strains, locus YOR144C, strain elg1, stronger effect = lower value
[72] = S. cerevisiae deletion strains, locus YOR184W, strain ser1, stronger effect = lower value
[73] = S. cerevisiae deletion strains, locus YOR316C, strain cot1, stronger effect = lower value
[74] = S. cerevisiae deletion strains, locus YPR119W, strain clb2, stronger effect = lower value
[75] = S. cerevisiae deletion strains, locus YPR141C, strain kar3, stronger effect = lower value
[76] = S. cerevisiae deletion strains, locus YPR163C, strain tif3, stronger effect = lower value
[77] = S. cerevisiae deletion strains, locus YPR167C, strain met16, stronger effect = lower value
[78] = S. cerevisiae deletion strains, strain wtn01, stronger effect = lower value

Measured: normalized growth

CC(=O)OC1CC[C@@]2(C)C(CC[C@]3(C)C2CCC2C4CC(C)(C)CCC4(C(=O)O)CC[C@]23C)C1(C)C (some centres not stated)
inactive: [1] 1.02 | [2] 0.998 | [3] 0.968 | [4] 1.06 | [5] 1.05 | [6] 0.985 | [7] 1.03 | [8] 0.934 | [9] 1.01 | [10] 1.02 | [11] 1.01 | [12] 0.993 | [13] 0.975 | [14] 0.999 | [15] 0.971 | [16] 0.985 | [17] 0.998 | [18] 0.974 | [19] 1.01 | [20] 1.04 | [21] 0.972 | [22] 1.05 | [23] 1.01 | [24] 0.975 | [25] 0.978 | [26] 1.03 | [27] 0.999 | [28] 1.01 | [29] 0.986 | [30] 0.979 | [31] 0.974 | [32] 1.03 | [33] 0.994 | [34] 0.977 | [35] 1.01 | [36] 1.07 | [37] 1 | [38] 0.966 | [39] 1.02 | [40] 1.01 | [41] 1.01 | [42] 0.996 | [43] 1.01 | [44] 1.11 | [45] 1.02 | [46] 0.973 | [47] 0.998 | [48] 0.996 | [49] 0.968 | [50] 1.02 | [51] 1 | [52] 0.987 | [53] 0.991 | [54] 0.968 | [55] 0.976 | [56] 1.25 | [57] 0.989 | [58] 0.998 | [59] 1.03 | [60] 0.92 | [61] 0.995 | [62] 0.992 | [63] 1.01 | [64] 0.992 | [65] 1.25 | [66] 1.01 | [67] 0.979 | [68] 1 | [69] 1 | [70] 0.983 | [71] 0.989 | [72] 1.08 | [73] 0.964 | [74] 0.951 | [75] 0.975 | [76] 0.985 | [77] 0.99 | [78] 1.01

C[C@@H]1OC(O[C@H]2[C@H](O)[C@@H](O)[C@H](OC[C@H]3O[C@@H](OC(=O)[C@]45CCC(C)(C)CC4C4=CCC6[C@@]7(C)CC[C@H](OC8OC[C@H](O)[C@H](O)[C@H]8OC8O[C@@H](C)[C@H](O)[C@@H](O)[C@H]8O)[C@@](C)(CO)C7CC[C@@]6(C)[C@]4(C)CC5)[C@H](O)[C@@H](O)[C@@H]3O)O[C@@H]2CO)[C@H](O)[C@H](O)[C@H]1O (some centres not stated)
inactive: [1] 0.991 | [2] 0.987 | [3] 0.985 | [4] 1 | [5] 0.99 | [6] 0.992 | [7] 1.02 | [8] 0.97 | [9] 0.985 | [10] 0.995 | S. cerevisiae deletion strains, locus YDR150W, strain NUM1, stronger effect = lower value 0.998 | [11] 1.02 | [12] 0.993 | [13] 0.986 | [14] 0.99 | S. cerevisiae deletion strains, locus YEL061C, strain CIN8, stronger effect = lower value 0.993 | [15] 0.986 | [16] 0.989 | [17] 1 | [18] 0.985 | [19] 1.01 | [20] 0.991 | [21] 0.993 | S. cerevisiae deletion strains, locus YGR229C, strain SMI1, stronger effect = lower value 1.01 | [22] 0.987 | [23] 0.997 and 1.02 | [24] 0.993 | S. cerevisiae deletion strains, locus YHR079C, strain IRE1, stronger effect = lower value 1.01 | [25] 0.996 | [26] 0.99 | [27] 0.997 | [28] 1 | [29] 0.993 | [30] 0.983 | [31] 1 | [32] 1.01 and 0.985 | [33] 0.991 | [34] 0.991 | [35] 0.997 | [36] 1.02 | S. cerevisiae deletion strains, locus YJR066W, strain TOR1, stronger effect = lower value 0.967 | [37] 1.02 | [38] 0.968 | [39] 0.98 | [40] 1 | [41] 1 | [42] 0.995 | [43] 0.984 | [44] 1.04 | [45] 0.988 | [46] 0.993 | S. cerevisiae deletion strains, locus YLR113W, strain HOG1, stronger effect = lower value 0.992 | S. cerevisiae deletion strains, locus YLR262C, strain YPT6, stronger effect = lower value 1.03 | [47] 0.992 | [48] 0.989 | S. cerevisiae deletion strains, locus YLR342W, strain FKS1 (second series), stronger effect = lower value 1.01 | [49] 0.986 | [50] 0.992 | [51] 0.987 | [52] 0.986 | [53] 0.991 | [54] 0.985 | [55] 0.98 | S. cerevisiae deletion strains, locus YMR263W, strain SAP30, stronger effect = lower value 1.01 | [56] 1.06 | [57] 1.01 | S. cerevisiae deletion strains, locus YNL128W, strain TEP1, stronger effect = lower value 0.994 | [58] 1.02 | S. cerevisiae deletion strains, locus YNL183C, strain NPR1, stronger effect = lower value 0.983 | [59] 1 | [60] 0.971 | [61] 0.987 | [62] 0.993 | [63] 0.989 | [64] 0.978 | [65] 0.946 | [66] 0.966 | [67] 0.997 | [68] 0.984 | [69] 0.991 | [70] 0.979 | [71] 0.997 | [72] 1.01 | S. cerevisiae deletion strains, locus YOR231W, strain MKK1, stronger effect = lower value 0.983 | [73] 0.983 | S. cerevisiae deletion strains, locus YPL055C, strain LGE1, stronger effect = lower value 1.02 | S. cerevisiae deletion strains, locus YPL241C, strain CIN2, stronger effect = lower value 0.997 | S. cerevisiae deletion strains, locus YPL256C, strain CLN2, stronger effect = lower value 1.04 | [74] 0.991 | [75] 0.982 | [76] 0.994 | [77] 0.985 | [78] 1 | S. cerevisiae strains, strain wild type, stronger effect = lower value 0.994
